Results on 69 molecules are retold here after PubChem BioAssay AID1259418 (Broad Institute, 2018).

Out of some 3,400 compounds screened, about 840 (25%) were called active. Not shown: some 11% with an inconclusive outcome.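 The calls were made as follows: active = fitted half-maximal concentration of signal decrease at or below twice the sample's top tested concentration; inconclusive = flat curve between -70 and -30 percent, or poor fit; inactive = flat within 30 percent, signal rise, or potency above limit.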 Not all results are given here. Potency and affinity values are given separately.

The experiment can be described thus: inhibitors of Toxoplasma growth in IFN-γ-primed HeLa – cell-based, ME49Luc, luciferase, 72 h, dose response (AID 1259418). The note with it: T. gondii ME49Luc in IFN-y HeLa, hits give low values, -100% = high-dose IFN-γ control wells; at 19.5 µM unless noted.
Regarding `Cc1cccc(-c2nc(Cn3nnc(-c4nc(-c5ccc(Cl)cc5)no4)c3C)c(C)o2)c1`, the max activity was 25.6% (inactive). Then `O=C(NCCc1csc(-c2ccccc2)n1)C1CCN(C(=O)CCc2ccccc2)CC1`, with -11.1% (inactive); and `CCCCC[C@H](CC(=O)NO)C(=O)N[C@H](C(=O)N1CCC[C@H]1CO)C(C)C`, with 15.6% (inactive); and `CCOc1ccccc1-c1nc(Cn2c(=O)c3c(C)cc(C)nc3n(-c3ccccc3)c2=O)c(C)o1`, with 5.33% [at 0.16 µM] (inactive).

For the molecule `CC[C@H](C(=O)N1CCCC[C@H]1C(=O)O[C@H](CCc1ccc(OC)c(OC)c1)c1cccc(OCC(=O)NCCNC(=O)COc2cccc([C@@H](CCc3ccc(OC)c(OC)c3)OC(=O)[C@@H]3CCCCN3C(=O)[C@@H](CC)c3cc(OC)c(OC)c(OC)c3)c2)c1)c1cc(OC)c(OC)c(OC)c1`, the max activity was -14% [at 5 µM] (inactive). For `Cc1ccc(C)c(-c2coc(-c3ccc(NC(=O)NC4CCCCC4)cc3)n2)c1`, the max activity is 6.93% [at 0.16 µM] (inactive). Then `N#Cc1cccc(-c2ccc3c(c2)[C@H]2[C@H](CCN2Cc2ccc4c(c2)OCO4)[C@H](CO)N3)c1`, with 17.9% [at 10 µM] (inactive). Take `N#Cc1cccc(-c2ccc3c(c2)[C@H]2[C@H](CCN2Cc2ccc4c(c2)OCO4)[C@@H](CO)N3)c1`: the max activity is 21.2% [at 10 µM] (inactive). Then `CCCC#Cc1ccc([C@@H]2[C@H]3CN(C(=O)Nc4cccc(F)c4)CC(=O)N3[C@H]2CO)cc1`, with 7.32% [at 0.16 µM] (inactive); and `C/C=C/c1ccc([C@H]2[C@H]3CN(C(=O)Nc4cccc(OC)c4)CC(=O)N3[C@H]2CO)cc1`, with -12% [at 21 µM] (inactive); and `C/C=C/c1ccc([C@@H]2[C@@H](CO)N3C(=O)CN(C(=O)Nc4cccc(OC)c4)C[C@@H]23)cc1`, with 27% [at 10 µM] (inactive). Take `CC(C)CC(=O)N1CCC(C(=O)NCCc2csc(-c3cccs3)n2)CC1`: the max activity was 7.82% (inactive).

For the molecule `Cc1ccc(C)c(-c2coc(-c3ccc(NC(=O)Nc4ccc5c(c4)OCO5)cc3)n2)c1`, the max activity was 81.1% (inactive). Consider `CCc1nc(OCC(=O)Nc2cccc(C)c2)c2ccccc2n1`, for which the max activity is -9.62% [at 1.35 µM] (inactive). To `Cc1cccc(OCC(=O)N2CSC[C@@H]2C(=O)NCCc2csc(-c3ccccc3)n2)c1` belongs -20.7% [at 0.68 µM] (inactive). `Cc1ccc2c(c1C)-n1cccc1C1(CCN(C(=O)c3c(F)cccc3F)CC1)N2`: the max activity is -8.13% [at 0.16 µM] (inactive). For `NC(=O)C1(N2CCCCC2)CCN(c2ncc(NC(=O)c3cccs3)cc2C(=O)O)CC1`, the max activity is 8.78% [at 0.16 µM] (inactive). On to `CSc1cccc(NC(=O)Nc2ccc(-c3nc(-c4ccc(C)cc4)co3)cc2)c1`, for which the max activity was 26.9% (inactive). To `O=C(Cn1c(=O)c(S(=O)(=O)c2ccccc2)cc2ccccc21)NC1CCCCC1` belongs 2.73% (inactive); to `Fc1ccc(CSc2nc(NCc3ccco3)c3ccccc3n2)cc1`, -10.7% [at 2.6 µM] (inactive); to `Cc1nc(-c2cc(S(=O)(=O)N3CCC(Cc4ccccc4)CC3)c(C)s2)sc1C`, 9.1% [at 0.16 µM] (inactive).

In the case of `CCOc1ccccc1-c1nc(CSc2nc3c(c(=O)[nH]2)CN(CCOC)CC3)c(C)o1`, the max activity is 20.2% [at 10 µM] (inactive).

Take `CCc1nc(OCC(=O)Nc2ccccc2F)c2ccccc2n1`: the max activity is 12.8% [at 10 µM] (inactive). Turning to `COc1ccc(NC(=O)CN2CCC3(CC2)N=C(c2cccc(F)c2)C(=O)N3)cc1Cl`, the max activity was 18.3% [at 5 µM] (inactive). Turning to `Cc1ccc(CSC2=Nc3ccccc3C3=NC(CC(=O)NC4CCCCC4)C(=O)N23)c(C)c1` (centres undefined), the max activity is 15.1% [at 5 µM] (inactive). Then `O=C(CN1CCC2(CC1)N=C(c1ccc(F)cc1)C(=O)N2)Nc1ccccc1C(F)(F)F`, with 7.82% [at 10 µM] (inactive). To `O=C(COc1ccccc1Cl)Nc1cncc(-c2nc3ccccc3o2)c1` belongs -6.28% [at 2.6 µM] (inactive); to `COc1ccc(N(Cc2nc(-c3cccc(C)c3)oc2C)S(=O)(=O)c2ccc(OC)cc2)cc1`, -8.14% [at 0.35 µM] (inactive); to `COc1ccc(N(Cc2nc(-c3cccc(Cl)c3)oc2C)S(=O)(=O)c2ccc(OC)cc2)cc1`, -8.48% [at 2.6 µM] (inactive). Then `COc1cccc(N(Cc2nc(-c3ccccc3)oc2C)S(=O)(=O)c2ccccc2)c1`, with -4.33% (inactive); and `COc1cccc(N(Cc2nc(-c3cccc(Cl)c3)oc2C)S(=O)(=O)c2ccccc2)c1`, with 9.67% [at 0.68 µM] (inactive); and `COc1ccc(N(Cc2nc(-c3cccc(C)c3)oc2C)S(=O)(=O)c2ccc(C)cc2)cc1`, with -7.34% [at 1.35 µM] (inactive).

`COc1ccc(CC(=O)N2CCC3(CC2)Nc2cc(F)ccc2-n2cccc23)cc1OC`: the max activity is 6.12% [at 2.6 µM] (inactive). On to `COc1ccc(-c2nc3c(s2)CN(S(=O)(=O)c2ccc(C(C)C)cc2)CC3)cc1`, for which the max activity was 10.1% [at 0.16 µM] (inactive). Then `CCCN1CCc2nc(SCc3nc(-c4ccc(OCC)c(OC)c4)oc3C)[nH]c(=O)c2C1`, with 28.6% [at 0.16 µM] (inactive). To `Cc1ccc(-c2coc(-c3ccc(NC(=O)Nc4ccc(F)cc4)cc3)n2)cc1` belongs 8.43% [at 10 µM] (inactive); to `Cc1c(-c2n[nH]c(=S)n2-c2ccccc2)sc2nc3n(c(=O)c12)CCC3`, -9.68% [at 0.16 µM] (inactive). Regarding `CCc1cccc(NC(=O)COc2nc(CC)nc3ccccc23)c1`, the max activity was -10.7% [at 10 µM] (inactive). For the molecule `Cc1nc(OCC(=O)NCc2ccccc2)c2ccccc2n1`, the max activity is 19.6% [at 0.16 µM] (inactive). For the molecule `Cn1cccc1C(=O)Nc1ccc2c(c1)CCC(=O)N2`, the max activity was 85.5% (inactive). In the case of `Cn1c(=O)c(C(=O)Nc2ccccc2)cc2cccnc21`, the max activity was 14.2% [at 2.6 µM] (inactive). For `CCc1nc(OCC(=O)Nc2ccccc2Cl)c2ccccc2n1`, the max activity was -7.29% [at 1.35 µM] (inactive). Regarding `Cc1nc(C)c(C(=O)N2CCCC2c2nc(-c3ccc(F)cc3F)no2)s1` (centres undefined), the max activity was 25.6% [at 10 µM] (inactive). Then `CCc1nc(OCC(=O)Nc2c(C)cc(C)cc2C)c2ccccc2n1`, with 7.02% [at 2.6 µM] (inactive); and `Cc1ccc(CNC(=O)Nc2ccc(-c3nc(-c4ccccc4)co3)cc2)cc1`, with 90.3% [at 10 µM] (inactive); and `CN1C(=O)c2cc(NC(=O)Cc3cccs3)ccc2OC[C@H]2O[C@@H](CC(=O)NCc3ccc(-c4ccccc4)cc3)CC[C@@H]21`, with -7.79% [at 1.2 µM] (inactive). To `Cc1oc(-c2ccccc2)nc1Cn1nnc(-c2nc(-c3ccccc3Br)no2)c1C` belongs -8.57% [at 0.35 µM] (inactive).

Regarding `CC(=O)O[C@H]1C[C@@H](OC(C)=O)C(C)(C)C2C[C@@H](OC(C)=O)[C@@]3(C)C4=CC(=O)O[C@@H](c5ccoc5)[C@]4(C)CCC3[C@]21C` (some centres undefined), the max activity is -9.83% [at 5 µM] (inactive).

Turning to `Cc1ccc(CNC(=O)Nc2ccc(-c3nc(-c4ccc(C)cc4C)co3)cc2)cc1`, the max activity is 14.7% [at 0.16 µM] (inactive).

Turning to `CCCCC(=O)Nc1ccc(-c2nc(-c3cc(C)ccc3C)co2)cc1`, the max activity was -7.17% [at 5 µM] (inactive). Then `N#Cc1ccc(-c2ccc([C@H]3[C@@H](CO)N4C(=O)CNC[C@@H]34)cc2)cc1`, with 52.5% (inactive); and `O=C1CNC[C@@H]2[C@H](c3ccc(C#Cc4cccnc4)cc3)[C@H](CO)N12`, with 36.8% (inactive); and `O=C1CNC[C@@H]2[C@H](c3ccc(C#Cc4cccnc4)cc3)[C@@H](CO)N12`, with 42.6% (inactive). On to `O=C1CC2C(CCN2Cc2ccc(F)cc2)N1CCN1CCOCC1` (centres undefined), for which the max activity was 15.6% [at 10 µM] (inactive).

For `Cc1ccc(-c2coc(-c3ccc(NC(=O)c4sccc4C)cc3)n2)c(C)c1`, the max activity is 14.5% (inactive). `COC[C@H](N)C(=O)N1CCC(Cc2nnc(SC)n2C)CC1`: the max activity is 32.3% (inactive). Then `Cc1nc(Cn2cnc(-c3nc(C(=O)NCc4cc(F)cc(F)c4)c4ccccn34)c2)cs1`, with -10.1% (inactive); and `Cc1ccc(C)c(-c2coc(-c3ccc(NC(=O)Nc4cccc(F)c4)cc3)n2)c1`, with 9.94% [at 2.6 µM] (inactive).

Take `CC(C)Oc1ccc(NC(=O)c2nc3c(n2C(C)C)CCN(C(=O)c2ccccc2)C3)cc1`: the max activity is -6.92% [at 2.6 µM] (inactive).

As to `Cc1ccc(-c2nc(Cn3nnc(-c4nc(-c5cccc(C(F)(F)F)c5)no4)c3C)c(C)o2)cc1`, the max activity is 13.1% (inactive). On to `CCOC(=O)CSC1=Nc2ccccc2C2=NC(CC(=O)NCc3ccccc3OC)C(=O)N12` (centres undefined), for which the max activity is -7.6% [at 0.68 µM] (inactive). For `Cc1cccc(-c2nc(Cn3nnc(-c4nc(-c5cccnc5)no4)c3C)c(C)o2)c1`, the max activity was -5.69% [at 2.6 µM] (inactive). As for `O=C(Nc1ccc(-c2nc(-c3ccccc3)co2)cc1)c1ccc(Cl)cc1`, the max activity is 21.8% [at 5 µM] (inactive).

With `O=C(Nc1ccc(-c2nc(-c3ccccc3)co2)cc1)c1ccc(F)cc1`, the max activity was 21.2% [at 1.35 µM] (inactive). To `Cc1ccc(-c2coc(-c3ccc(NC(=O)c4cccc(F)c4)cc3)n2)cc1` belongs 42.3% (inactive). Turning to `O=C(Nc1ccc(-c2nc(-c3ccccc3)co2)cc1)c1ccccc1`, the max activity was 74.5% (inactive). To `COc1ccc(-c2nc(Cn3nnc(-c4nc(-c5cccc(Cl)c5)no4)c3C)c(C)o2)cc1` belongs -6.44% [at 0.35 µM] (inactive). As to `Cc1nc(CCNC(=O)C2CCN(S(=O)(=O)c3cc(F)ccc3F)CC2)cs1`, the max activity is 21.6% [at 2.6 µM] (inactive). Then `Cc1ccc(C(=O)Nc2c(C(=O)N3CCN(c4ccccn4)CC3)[nH]c3ccccc23)cc1`, with -27.2% (inactive).
